Only some compounds are listed: those with a hit (about 2.3% of all), similar ones and a draw of the others.
TMEM16A inh – inhibitors of mouse TMEM16A calcium-activated chloride channel. Q8BHY3. normalized B-score (activity score, 25-100; higher = stronger inhibition) at 10 µM. 310,000 compounds, 1.2% hits. HEK293 TMEM16A/YFP iodide influx fluorescence, ionomycin;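 active = ratio plate-corrected score three or more library SD toward inhibition, starting fluorescence score within five deviations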;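 also: score derived from kinetic fluorescence span divided by baseline fluorescence per well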
Target sequence (Q8BHY3 whole entry, looked up): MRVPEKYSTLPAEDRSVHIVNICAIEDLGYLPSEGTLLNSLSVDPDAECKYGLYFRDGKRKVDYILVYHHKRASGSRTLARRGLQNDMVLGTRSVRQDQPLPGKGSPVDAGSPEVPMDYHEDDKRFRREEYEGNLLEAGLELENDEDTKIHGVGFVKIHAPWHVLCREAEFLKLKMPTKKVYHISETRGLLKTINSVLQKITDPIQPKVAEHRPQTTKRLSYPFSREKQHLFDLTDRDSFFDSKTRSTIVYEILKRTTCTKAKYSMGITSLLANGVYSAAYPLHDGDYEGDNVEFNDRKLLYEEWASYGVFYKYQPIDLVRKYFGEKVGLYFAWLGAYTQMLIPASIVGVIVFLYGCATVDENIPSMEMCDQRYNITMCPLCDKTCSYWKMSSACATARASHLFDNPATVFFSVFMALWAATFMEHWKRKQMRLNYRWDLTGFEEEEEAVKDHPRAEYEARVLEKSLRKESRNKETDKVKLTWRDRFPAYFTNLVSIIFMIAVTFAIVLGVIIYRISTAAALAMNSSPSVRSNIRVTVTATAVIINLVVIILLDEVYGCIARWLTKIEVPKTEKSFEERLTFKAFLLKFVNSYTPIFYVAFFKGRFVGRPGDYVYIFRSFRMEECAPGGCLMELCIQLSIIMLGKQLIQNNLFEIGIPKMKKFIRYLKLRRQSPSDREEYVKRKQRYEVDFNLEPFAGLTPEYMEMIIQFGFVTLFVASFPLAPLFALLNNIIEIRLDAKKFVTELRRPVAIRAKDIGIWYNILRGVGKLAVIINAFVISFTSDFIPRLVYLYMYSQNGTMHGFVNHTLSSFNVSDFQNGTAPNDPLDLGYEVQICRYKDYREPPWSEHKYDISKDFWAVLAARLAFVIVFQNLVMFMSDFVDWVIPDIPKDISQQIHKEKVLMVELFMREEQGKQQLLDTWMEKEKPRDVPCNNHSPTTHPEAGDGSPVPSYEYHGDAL
CHT allo act – human CHT allosteric activation; CHT-expressing cells, membrane potential dye, choline EC20; active compounds read high; LV-AA mutant CHT in HEK293 cells; B-score at 10 µM; 310,000 compounds, 0.49% hits; AID 488977;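 active = initial fluorescence not abnormally high and integrated response B-score, plate-corrected, over 3 SD above library mean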
TMEM16A act – activators or potentiators of mouse TMEM16A chloride channel | Q8BHY3 | HEK293 TMEM16A/YFP-H148Q/I152L, iodide quench fluorescence; active compounds read low | B-score at 10 µM | 340,000 compounds, 0.3% hits | AID 623877;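 active = fluorescence-ratio B-score plate-corrected deviation score at least 3 library SD below zero, with starting fluorescence score within 5 deviations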;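 also: channel opened by trigger with iodide after compound preincubation; score built on the fluorescence ratio of max minus min over baseline; more negative score means more quench and so TMEM16A activation or potentiation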
CHT inh – human CHT choline transport inhibition; Q9GZV3; CHT-expressing cells, membrane potential dye, choline response; active compounds read low; B-score at 10 µM; 310,000 compounds, 0.86% hits; AID 488975;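 active = B-score over 3 SD under the library average, and starting fluorescence ratio not unusually high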;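 also: choline stimulus applied at its EC90 after an EC20 pre-addition; B-score computed on integrated fluorescence ratio after choline addition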
TMEM16A reconf – TMEM16A (mouse) chloride channel inhibition, re-confirmation | shares compounds with TMEM16A inh | HEK293 TMEM16A/YFP-H148Q, iodide quench fluorescence; ionomycin added to raise cell calcium | inhibition, % at 10 µM | 2,300 compounds, 39% hits | AID 652189;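 active = mean duplicate percent inhibition, scaled so buffer wells are 0 and the reference blocker 100, over three buffer SD above buffer mean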
HEK293 Ca mobil – alters calcium mobilization in TMEM16A HEK293 cells, counter-screen; calcium response (% of ionomycin), % at 10 µM; TMEM16A/YFP HEK293, Fluo4 calcium mobilization; shares compounds with TMEM16A inh; 2,300 compounds, 2% hits;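 active = duplicate-averaged calcium signal over 20% of the ionomycin maximum, relative to buffer baseline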;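 also: each well's signal is peak minus trough fluorescence divided by its pre-addition baseline; 0% = buffer wells and 100% = ionomycin wells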
Parental YFP cnt – acts in parental YFP-HEK293 cells lacking TMEM16A, counter-screen. shares compounds with TMEM16A inh. iodide YFP quench, ionomycin. YFP ratio F(max-min)/F0 at 10 µM. 2,300 tested, under 10 active. AID 652233;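 active = yellow fluorescent protein signal ratio exceeding the buffer control mean by over 5 SD of those controls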;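 also: ratio is mean of duplicate wells from kinetic YFP trace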
ClC-1 inh – rat ClC-1 inhibition, TMEM16A specificity screen; shares compounds with TMEM16A inh; CHO ClC-1-YFP, iodide influx fluorescence quench; iodide control reads 0, buffer control 100; ratio percent, % at 10 µM; 2,300 tested, under 10 active; AID 652236;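 active = duplicate-mean ratio percent above the mean of iodide-only control wells, which defines zero, plus 5 of their SD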;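 also: higher percent means stronger block of ClC-1 iodide influx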
Active calls of the source: *; i = inactive; · = no result shown.

SMILES | TMEM16A inh | CHT allo act | TMEM16A act | CHT inh | TMEM16A reconf | HEK293 Ca mobil | Parental YFP cnt | ClC-1 inh
CCn1c(=O)c2c(nc3n2CCCN3CCc2ccc(OC)c(OC)c2)n(C)c1=O | i | i | i | i | · | · | · | ·
c1ccc2c(c1)oc1c(Nc3ccc4c(c3)OCCO4)ncnc12 | 25* | i | i | i | i | i | -0.92 | 3
CCCc1[nH]nc2c1C1(CCOC1C)C(C#N)=C(N)O2 (stereo not given) | 25* | i | i | i | i | i | -1.1 | -12
CCOc1ccc(N2C(=O)C(CC(=O)Nc3ccc(F)cc3)N(Cc3ccccn3)C2=S)cc1 (stereo not given) | i | i | i | i | · | · | · | ·
CN1CCN(C(=O)c2ccc(COc3ccc(C(C)(C)C)cc3)o2)CC1 | i | i | i | i | · | · | · | ·
NC(=O)c1cc([N+](=O)[O-])ccc1NCc1cccc(N)c1 | i | i | i | i | · | · | · | ·
CCC(=O)Nc1sc2c(c1C(N)=O)CCN(C(C)=O)C2 | i | i | i | i | · | · | · | ·
CCCn1nnnc1NCc1ccccc1OCc1ccc(F)cc1 | i | i | i | i | i | i | -1.1 | -7
COC(=O)c1cccc(Nc2ncnc3sccc23)c1 | 100* | i | i | i | 26%* | i | -0.87 | -16
COCC(=O)N(C)c1nnc(-c2ccccn2)s1 | i | i | i | i | · | · | · | ·
O=[N+]([O-])c1cc(C(F)(F)F)ccc1NCCc1c[nH]c2ccc(O)cc12 | 25* | i | i | i | i | i | -1 | -11
Cc1cc(N2CCN(c3nc(-c4ccc([N+](=O)[O-])cc4)cs3)CC2)c2ccccc2n1 | i | i | i | i | · | · | · | ·
COc1ccc(C2CC(c3ccccc3)=NN2S(=O)(=O)c2ccccc2)cc1 (stereo not given) | i | i | i | i | 55%* | i | -0.84 | 2
CNC[C@H]1Oc2c(NS(=O)(=O)c3cccs3)cccc2C(=O)N([C@H](C)CO)C[C@@H]1C | · | · | i | · | · | · | · | ·
O=C(NCC1(N2CCOCC2)CCCCC1)c1ccc(Cl)c(S(=O)(=O)NCc2ccco2)c1 | 100* | i | i | i | i | i | -1 | -7
Cc1cc2nc(-c3ccc(=O)[nH]c3)n(Cc3ccccc3)c2cc1C | i | i | i | i | · | · | · | ·
CCOC(=O)Cc1c(C)nc(N)[nH]c1=O | i | i | i | i | · | · | · | ·
Nc1cc(S(=O)(=O)Nc2ccccc2Cl)ccc1N1CCCCC1 | · | · | i | · | · | · | · | ·
COc1ccc(NC(=S)NNc2ccc(C(=O)O)cc2)cc1 | i | i | i | i | · | · | · | ·
CN(C)S(=O)(=O)c1ccc(C(=O)Nc2ccc(S(=O)(=O)NC3=NCCCCC3)cc2)cc1 | i | i | i | i | · | · | · | ·
CCCCn1c(SCC(=O)c2ccc(O)c(O)c2)nc2ccsc2c1=O | 100* | i | i | i | 49%* | i | -1 | -18
O=C(c1ccc(F)cc1)N1CCC(c2ccccc2)C1 (stereo not given) | i | i | i | i | i | i | -0.82 | -17
COc1ccc(CCNC(=O)COC(=O)CSc2ccc(C(N)=O)cc2[N+](=O)[O-])cc1OC | · | · | i | · | · | · | · | ·
CN(c1ccccc1)c1cc(Br)nc(Br)c1 | i | i | i | i | · | · | · | ·
FC(F)(F)c1cccc(N2Cc3ccccc3C2)c1 | i | i | i | i | · | · | · | ·
SMILES | TMEM16A inh | CHT allo act | TMEM16A act | CHT inh | TMEM16A reconf | HEK293 Ca mobil | Parental YFP cnt | ClC-1 inh
O=C(N/N=C/c1ccccc1)c1ccco1 | i | i | i | i | · | · | · | ·
C=CCN(CC=C)C(=O)Nc1cc(Cl)ccc1OC | 25* | i | i | i | i | i | -1.1 | -5
CC1CC(C)CN(c2ncnc3c2cnn3Cc2ccc(Cl)cc2)C1 (stereo not given) | 25* | i | i | i | i | i | -1 | -2
CN(Cc1ccccc1)C(=O)COc1cc(=O)n(C)c2ccccc12 | i | i | i | i | i | i | -0.85 | -4
OCCNc1nc(Nc2ccc(Br)cc2)nc2ccccc12 | 25* | i | · | i | 22%* | i | -1.4 | -8
CN(c1ccccc1)S(=O)(=O)c1cccc(NC(=O)CSc2nnc(N)s2)c1 | 100* | i | i | i | 35%* | i | -0.75 | -18
C/C(O)=c1/ccc2cccc3nc(C)nc1c23 | i | i | i | i | i | 102%* | -0.81 | -2
c1coc(CNc2ncnc3c2oc2ccccc23)c1 | 100* | i | i | i | i | i | -1 | -5
Cc1noc(C)c1COc1ccc(C(=O)N2CCN(S(=O)(=O)c3ccc(F)cc3)CC2)cc1 | · | · | i | · | · | · | · | ·
CCOc1ccccc1NC(=O)C(OC(=O)c1ccc(CC)cc1)c1ccccc1 (stereo not given) | i | i | i | i | · | · | · | ·
CCSc1nnc(NC(=O)NC(CC)(C(F)(F)F)C(F)(F)F)s1 | 100* | i | i | i | 16%* | i | -1 | -18
O=C(NNS(=O)(=O)c1ccc([N+](=O)[O-])cc1)c1ccccc1 | · | · | i | · | · | · | · | ·
Nc1nnc(SCC(=O)Nc2nnc(-c3ccccc3)o2)s1 | · | · | i | · | · | · | · | ·
COc1ccccc1C(C)NC(=O)c1ccccc1SCC(=O)N1CCCC1 (stereo not given) | i | i | i | i | · | · | · | ·
COc1cc(OC)c(C(=O)Nc2ncn[nH]2)cc1OC | 100* | i | i | i | i | i | -1.3 | -3
COc1cc(NC(=O)c2cnc(N)o2)cc(C(=O)Nc2cccc(C(F)(F)F)c2)c1 | 100* | i | i | i | 46%* | i | -0.87 | -14
Cc1ccc(S(=O)(=O)c2nc(S(C)(=O)=O)sc2N2CCC3(CC2)OCCO3)cc1 | i | i | i | i | · | · | · | ·
CCOc1ccc2oc(C(=O)N3CCN(c4ccccc4OCC)CC3)c(C)c2c1 | i | i | i | i | · | · | · | ·
COc1ccc(NC(=O)N2CCCCCC2)cc1OC | i | i | i | i | · | · | · | ·
O=C(NN1C(=O)/C(=C/c2ccc(O)cc2)SC1=S)c1ccccc1O | i | i | i | i | · | · | · | ·
CCN(CC1COc2ccccc2O1)C(=S)NC1CC2CCC1C2 (stereo not given) | 100* | i | i | i | i | i | -0.83 | -10

Bioassay records from PubChem BioAssay.
